Screens from PubChem.
BaF3 parental = parental Ba/F3 viability inhibition as JAK2V617F counter-screen; CellTiter-Glo ATP luminescence; inhibition, % at 5.6 µM; 220,000 tested, 1.1% active;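 active = inhibition above a per-campaign cutoff, the mean inhibition of all tested compounds plus 3 SD, cut at about 27% in these data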
APP 5UTR inh = APP translation inhibition; SH-SY5Y APP 5'UTR-luciferase reporter, luminescence; inhibition, % at 2 µM; 190,000 tested, 0.82% active; AID 1285;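 active = inhibition above a set limit, derived from the sample mean plus 3 SD, cut at about 45% in these data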
KLF5 inhibitor = inhibitors of KLF5 expression; 290,000 tested, 0.23% active; inhibition, % at 5 µM; DLD-1 KLF5 promoter-luciferase reporter, luminescence; AID 1700;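 active = inhibition above a per-plate limit of that plate's mean compound inhibition plus 3 SD, cut at about 60% in these data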;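 also: higher means less KLF5 promoter-driven luciferase light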
Ba/F3 V617F tox = loss of viability in JAK2V617F-driven Ba/F3 cells. Ba/F3 EpoR-JAK2V617F viability, ATP luminescence. inhibition, % at 5.6 µM. 220,000 tested, 1.1% active. AID 1446;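 active = inhibition above the campaign mean plus 3 SD over all tested compounds, cut at about 24% in these data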;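 also: cytokine-independent growth of Ba/F3 cells driven by EpoR plus mutant JAK2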
aSyn 5UTR inh = MLPCN primary screen, SNCA 5' untranslated region; inhibition, % (tested at 7.5 µM); alpha-synuclein 5'UTR reporter, inhibitor activity; 300,000 tested, 0.82% active; in the data active = inhibition above about 60%;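 also: H4 neuroglioblastoma cells stably carrying SNCA 5'UTR luciferase fusion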
IEC-6 tox = IEC-6 cytotoxicity, counter-screen for KLF5 inhibitors. luminescence viability. inhibition, % at 5 µM. 290,000 tested, 0.78% active. AID 1825; in the data active = inhibition above about 22%
Numbers stand for hits; - = inactive; ? = inconclusive; . = no result shown. In the library only some 2.2% were active in any assay of this set; here they are far more common.

SMILES	BaF3 parental	APP 5UTR inh	KLF5 inhibitor	Ba/F3 V617F tox	aSyn 5UTR inh	IEC-6 tox
Cc1ccc(NC(=O)CS(=O)CC(=O)N(CC(=O)NC2CCCC2)c2ccc3c(c2)OCCO3)cc1 (configuration not stated)	-	-	-	-	-	-
COc1ccc(OC)c(NC(=O)CSc2nc3ccccc3c3nc4ccccc4n23)c1	-	-	-	-	.	-
COc1ccnc(N=CNOCc2ccc(F)cc2Cl)c1C#N	-	82	-	-	-	-
CCCN1CCCc2cc(CN)ccc21	63	-	-	63	-	-
O=C(NCCc1ccccc1)c1ccnc(/C=N/O)c1	-	-	-	-	-	-
C/C(=N\NC(=O)c1ccncc1)c1ccc(N(C)C)cc1	-	-	-	-	-	-
Cc1ccc(C(=O)Nc2ccc3c(c2)OCCO3)c(C)c1	.	.	65	.	73	-
CC1=C/C(=N\OS(=O)(=O)c2ccccc2)C(C)=CC1=O	100	95	-	97	.	-
O=C(Nc1ccc(NS(=O)(=O)c2ccccc2)cc1)c1ccc(Cl)cc1	.	.	-	.	-	-
Cc1nn(CC(=O)Nc2ccc(Cl)cn2)c(C)c1[N+](=O)[O-]	43	-	-	-	-	-
S=C(Nc1ccccc1Cl)NC1CCN(Cc2ccccc2)CC1	-	-	-	-	-	-
Cc1ccc(Nc2nc(N)nc(CN3CCCCCC3)n2)c(C)c1	-	-	-	-	-	-
N#CC(C#N)=C1C=CC=CN1/C(=C\c1ccco1)C(=O)c1ccc(-c2ccccc2)cc1	-	92	-	-	.	-
C/C(=N\OCC(=O)Nc1ccc(F)c(F)c1F)c1cc2ccccc2o1	-	-	-	-	-	-
COc1ccc(C2=Nn3c(nnc3-c3ccccn3)SC2)cc1OC	-	-	-	-	?	-
Cn1c(-c2ccc3c(c2)OCO3)cnc1NCc1cccc(O)c1	90	-	-	-	-	-
COc1ccc(CNC(=O)c2c(C)oc3c2C(=O)c2ccccc2C3=O)cc1	-	-	-	-	103	-
O=C(CN1C(=O)c2ccccc2S1(=O)=O)c1ccccc1	-	-	-	-	.	-
O=c1[nH]c2ccccc2n1C1CCCCC1	-	64	-	-	-	-
Cc1cc(-c2nnc3n2N=C(c2ccccc2Br)CS3)n[nH]1	-	.	-	-	-	-
S=C(Nc1cc(Cl)cc(Cl)c1)NC1CCN(Cc2ccccc2)CC1	.	.	-	.	72	-
COc1ccccc1OCCCCn1ncc2ccc(OC)c(OC)c2c1=O	.	.	-	.	-	-
Cc1ccc(S(=O)(=O)N2CCN(C(=O)CSC3CCCC3)CC2)c(C)c1	94	-	-	-	-	-
COc1ccc(/C=C\c2cc(OC)c(OC)cc2CC[N+](C)(C)C)cc1OC	-	-	-	-	-	-
CC(=O)NC(CCS(C)(=O)=O)C(=O)Nc1ccc2c(c1)OCCO2 (configuration not stated)	-	-	-	-	-	-
SMILES	BaF3 parental	APP 5UTR inh	KLF5 inhibitor	Ba/F3 V617F tox	aSyn 5UTR inh	IEC-6 tox
CCN(CC)c1ccc(/C=N/NC(=O)c2ccc3nc[nH]c3c2)c(O)c1	-	.	-	-	93	-
Nc1ncnc(Nc2ccccc2)n1	.	.	.	.	-	.
COc1ccc(-c2coc3cc4oc(=O)cc(-c5ccccc5)c4cc23)cc1F	-	90	-	-	113	-
O=C(Nc1ccc2c(c1)OCCO2)c1ccccn1	-	-	-	-	88	-
C/C(=N\Nc1cc(C)nc(-c2ccccc2O)n1)c1ccccc1	-	-	-	-	-	-
O=C(NC1CCCCC1)C(c1c(F)cccc1Cl)N(C(=O)c1csnn1)C1CC1 (configuration not stated)	.	.	-	.	-	-
CCOC(=O)CN1C(=O)N[C@@H](c2ccccc2)C(C(=O)OC)=C1C	-	-	-	-	.	-
COc1cc2nc(Nc3ccc(C)c(Cl)c3)nc(N)c2cc1OC	.	.	-	.	99	-
CC(C)Cn1c2c(c(O)c(C(=O)Nc3nc4ccccc4s3)c1=O)CCCC2	-	.	-	-	-	-
CC(=O)O[C@H]1C(=O)[C@@]2(C)[C@H]([C@H](OC(=O)c3ccccc3)[C@]3(O)C[C@H](OC(=O)[C@H](O)C(NC(=O)c4ccccc4)c4ccccc4)C(C)=C1C3(C)C)[C@]1(OC(C)=O)CO[C@@H]1C[C@@H]2O (some centres not stated)	.	.	.	.	72	.
Cc1c(CCC(=O)N2CCC(C(=O)O)CC2)c(=O)oc2cc3oc4c(c3cc12)CCCC4	.	.	-	.	74	-
COc1cccc(CNC(=O)CN2C(=O)COc3ccc(S(=O)(=O)N4CCCC4)cc32)c1	.	.	-	.	-	-
Cc1ccc(Cn2c(-c3nonc3N)nc3ccccc32)cc1	-	-	-	-	-	-
COc1cccc(OCCNC(=O)c2cccc(OC)c2)c1	-	45	-	-	-	-
CCc1ccc(/C=N/NC(=O)c2cc(C3CC3)nc3ccc(Br)cc23)s1	-	72	-	-	-	-
CCCn1c2c(c(O)c(C(=O)Nc3nc4ccccc4s3)c1=O)CCCC2	81	-	-	-	-	-
Cc1cc(C(=O)N/N=C/c2cc(Br)cc(Br)c2OC(=O)c2cccc(F)c2)n[nH]1	-	-	-	-	70	-
O=C(NC(=S)Nc1ccc(S(=O)(=O)Nc2ccccc2)cc1)C1CC1	-	-	-	-	-	-
COc1ccc(Cn2c(-c3ccc(OC)cc3)nc3ccccc32)cc1	-	-	-	-	-	-
Cn1c(=O)c2cc(S(=O)(=O)Nc3cc(C(=O)O)cc(C(=O)O)c3)ccc2n(C)c1=O	-	-	-	-	-	-
N=c1n(Cc2ccccc2)c2ccccc2n1CC(O)c1ccccc1 (configuration not stated)	-	-	-	-	-	-
c1ccc(Cc2cc[n+](Cc3ccccn3)cc2)cc1	65	.	-	57	-	-
COc1ccc(/C=C/C(=O)c2cc(Br)ccc2OC(=O)c2ccco2)cc1OC	-	87	-	-	-	-
O=C(C1CCCO1)N1CCN(C(=S)Nc2ccc(Cl)cc2)CC1 (configuration not stated)	30	-	-	39	-	-
COc1cc(/C=N/NC(=O)C(Cc2c[nH]c3ccccc23)NC(=O)OCC(C)C)cc([N+](=O)[O-])c1OCc1ccccc1 (configuration not stated)	100	-	-	95	-	-
SMILES	BaF3 parental	APP 5UTR inh	KLF5 inhibitor	Ba/F3 V617F tox	aSyn 5UTR inh	IEC-6 tox
O=C(C/C=N\O)Nc1ccc(Oc2ccccc2)cc1	-	-	-	-	-	-
Oc1ccc(/C=N/N=C(c2ccccc2)c2ccccc2)c(O)c1O	-	49	-	-	.	-
NC(=O)c1cc([N+](=O)[O-])ccc1NCc1cccnc1	-	-	-	-	-	-
c1ccc2c(c1)OCC(CNc1ncnc3sccc13)O2 (configuration not stated)	62	-	-	60	-	-
CC1=CC(C)(C)N(S(=O)(=O)c2ccc(C)cc2)c2ccc(C)cc21	37	50	-	51	-	-
O=C(CSCc1ccc([N+](=O)[O-])cc1)N/N=C/c1ccncc1	84	-	-	-	-	-
Oc1ccc(Nc2nc3ccccc3nc2Nc2ccc(O)cc2)cc1	100	87	-	93	108	-
